Consider 20 molecules from ChEMBL document CHEMBL3988442, “University of Dundee, Small-Polar-MMV Screening Library” (2021).

For the assay, the target named is AMP-activated protein kinase, AMPK (Homo sapiens) (UniProt P54646+O43741+P54619+Q9UGJ0+Q9Y478+Q13131+Q9UGI9). Description: AMP-dependent Kinase enzyme assay. An in vitro enzyme assay that detects ADP turnover that is directly proportional to AMPK activity. This uses naive AMPK that is activated during the assay with MK-8722. Format: functional. Further details: scale not given: direction of the effect not stated beside the values. The settings on record: 30 µM.
As for `Cc1nnc(SCCNc2cc(C3CC3)ncn2)s1`, the Percent Effect was found to be 14.2%.
The figure for `CCOc1ccccc1CN(C)C(C)c1nc(-c2cccnc2)no1` (stereo not given) is 1.83%; for `CCn1cnnc1CN(C)C(=O)c1cc(COc2cccc(F)c2)[nH]n1` it is -0.905%; for `COc1ccccc1C(=O)NCCC(=O)Nc1c(C)nn(C)c1C` it is 9.26%.
With `O=C(NCC(F)(F)F)c1ccc(-n2cccn2)nn1`, the Percent Effect amounted to 0.877%.
As to `Cc1nc(CNCc2cccc(OC34CCCN(CC3)C4)c2)n[nH]1` (stereo not given), the Percent Effect was -7.43%.
With `CCOc1ccc(Cl)cc1CCNC(=O)Cn1nc(C)ccc1=O`, the Percent Effect is 5.21%.
`Cc1cc(C)n(C2CN(c3nc(N)nc4c3CCCC4)C2)n1`: the Percent Effect is -1.57%.
For the molecule `COC1CCCOC12CCN(C(=O)NCCc1cccs1)CC2` (stereo not given), the Percent Effect amounted to 4.16%.
For the molecule `CCc1ncc2c(n1)CN(Cc1nc(-c3ccco3)oc1C)CC2`, the Percent Effect was -22.8%.
The figure for `Cc1cc(C)c2[nH]c(C(=O)NCCN3CCCC3=O)c(C)c2c1` is 13.3%; for `Cc1nc(CN(C)S(=O)(=O)c2ccc(F)cc2Br)no1` it is 1.76%; for `CN(C)C(CNC(=O)c1ccnc(-n2cncn2)c1)c1ccccc1` (stereo not given) it is -0.565%.
The figure for `Cc1cnn(C2CN(c3ccccc3S(=O)(=O)C(F)(F)F)C2)c1` is 9.6%; for `COCCC1(C(=O)O)CCN(c2cc(C)c3ccccc3n2)CC1` it is 3.32%.
Turning to `COc1ccc(C2CCN(S(=O)(=O)CCCC#N)CC2)cc1`, the Percent Effect was -2.21%.
Regarding `Cc1n[nH]c(C)c1CCN(C)C(=O)c1ccc(CCC(C)(C)O)cc1`, the Percent Effect was found to be 2.23%.
For the molecule `COC(=O)C1(NCC(=O)Nc2cc(C)ccc2OC)CCCCC1`, the Percent Effect is -3.05%.
The figure for `COc1cccc(CN(C)Cc2[nH]c3ccccc3c2C)c1O` is -44.5%; for `NC(=O)c1cccc(-c2cnc(C3CCCNC3)cn2)c1` (stereo not given) it is 12.6%.
